# The campaign covered roughly 310,000 compounds. About 14,000 (4.5%) showed an effect of 50% or more. The effect is printed as a negative number. For the sample, strong results were picked, then their nearest neighbours and some compounds at random.
# Biological target: human ether-à-go-go-related gene (hERG) potassium channel (human, UniProt Q12809)
# Experiment: primary screen, population patch clamp on CHO cells stably expressing hERG; higher = less effect of the substance
# 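Further: peak tail current of the secondary pulse compared with the same well before compound.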
# Sequence of human ether-à-go-go-related gene (hERG) potassium channel (Q12809 whole entry, looked up): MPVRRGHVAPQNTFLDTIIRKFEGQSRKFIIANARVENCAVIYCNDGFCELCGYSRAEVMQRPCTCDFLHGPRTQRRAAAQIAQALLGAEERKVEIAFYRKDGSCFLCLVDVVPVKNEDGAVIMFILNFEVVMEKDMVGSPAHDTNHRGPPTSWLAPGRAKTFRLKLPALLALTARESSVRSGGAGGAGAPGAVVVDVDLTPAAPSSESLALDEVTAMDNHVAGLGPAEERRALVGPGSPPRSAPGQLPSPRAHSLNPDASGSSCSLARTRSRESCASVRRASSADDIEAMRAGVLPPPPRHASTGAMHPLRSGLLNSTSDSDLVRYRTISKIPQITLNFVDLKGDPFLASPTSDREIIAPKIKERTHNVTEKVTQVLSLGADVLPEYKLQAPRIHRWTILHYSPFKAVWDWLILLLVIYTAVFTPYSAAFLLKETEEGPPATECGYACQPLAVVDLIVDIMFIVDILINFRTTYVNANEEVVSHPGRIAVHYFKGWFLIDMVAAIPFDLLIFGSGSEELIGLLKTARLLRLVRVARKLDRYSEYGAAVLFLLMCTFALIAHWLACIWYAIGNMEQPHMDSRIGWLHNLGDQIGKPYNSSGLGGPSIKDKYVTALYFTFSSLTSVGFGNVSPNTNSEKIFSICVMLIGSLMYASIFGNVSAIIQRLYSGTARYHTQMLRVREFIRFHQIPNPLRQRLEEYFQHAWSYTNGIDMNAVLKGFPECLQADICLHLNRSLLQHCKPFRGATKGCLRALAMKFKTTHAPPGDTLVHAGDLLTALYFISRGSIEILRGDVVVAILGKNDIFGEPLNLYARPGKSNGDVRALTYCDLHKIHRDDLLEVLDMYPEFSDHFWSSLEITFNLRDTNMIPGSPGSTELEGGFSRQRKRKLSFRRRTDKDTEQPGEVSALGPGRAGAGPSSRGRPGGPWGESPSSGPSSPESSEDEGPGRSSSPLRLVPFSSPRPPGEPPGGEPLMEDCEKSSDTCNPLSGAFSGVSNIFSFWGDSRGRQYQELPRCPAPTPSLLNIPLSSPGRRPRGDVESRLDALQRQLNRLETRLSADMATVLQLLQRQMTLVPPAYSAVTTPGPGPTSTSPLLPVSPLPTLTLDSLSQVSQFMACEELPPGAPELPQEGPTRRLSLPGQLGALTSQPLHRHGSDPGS
row,Compound,"hERG current change (%, negative = inhibition) at 10uM [%]"
1,O=C(OCCN1C(=O)c2ccccc2C1=O)C1CCN(S(=O)(=O)c2cccs2)CC1,-31.9
2,O=c1c[n+]([O-])c2ccccc2n1OCc1ccccn1,18.9
3,Cc1cc2cc(CNC(=S)NC3CCCCC3)ccc2n1C,13.8
4,COc1ccc(CN2CCN(C3CCC3)CC2CCO)cc1C (centres unmarked),8.14
5,COc1ccc(CCNC(=O)c2ccc3c(c2)SC2=NS(=O)(=O)CCN23)cc1,-60.4
6,O=C(C1CCCN(S(=O)(=O)c2cnc[nH]2)C1)N1CCN(c2ccc(Cl)cc2)CC1 (centres unmarked),-35
7,Cc1cccc(N2CCN(C(=O)Cn3nc(Cc4ccncc4)c4ccccc4c3=O)CC2)c1C,-61.3
8,O=C(COc1ccc2oc(-c3ccccc3)cc(=O)c2c1)Nc1ccccc1,-2.43
9,Cc1cc(C)c2c(=O)n(CC(=O)NCCCN3CCN(c4ccccc4F)CC3)sc2n1,-55.3
10,CCOc1ccc(/C=N/Nc2ccccc2)cc1,17.6
11,CCCc1cc(=O)oc2c(C)c(OCC(=O)Nc3cccnc3)ccc12,-63.6
12,N=c1c2c3c(sc2ncn1CCN1CCOCC1)CCCC3,-16.9
13,CC(CC(=O)N(CCC1=CCCCC1)c1c(N)n(Cc2ccccc2)c(=O)[nH]c1=O)c1ccccc1 (centres unmarked),17.1
14,COc1ccc(N2CCN(C(=O)c3cc(=O)[nH]c4ccccc34)CC2)cc1,-0.412
15,COc1cccc(N2CC(NC(=O)c3cccc4ccccc34)CC2=O)c1 (centres unmarked),-6.44
16,CCOC(=O)C1CCN(CCCSc2ccccc2)CC1.Cl,-62.4
17,COc1ccc(-n2cc(CNCCc3cscn3)c(-c3ccccc3Cl)n2)cc1,-64.5
18,Cc1cc(NC(=O)c2ccc(Cl)cc2)n(-c2ccccc2)n1,-1.41
19,COc1ccc(Nc2nc(N)c3ccccc3n2)c(OC)c1.Cl,-14.9
20,O=[N+]([O-])c1ccc(CN2CCN(c3ncccn3)CC2)cc1,-32.2
21,CCC(O)C1CCN(Cc2cn(-c3ccc(OC)cc3)nc2-c2cccc(F)c2)CC1 (centres unmarked),-75.3
22,O=C(CCC(=O)N1CCSc2ccccc21)NCCc1ccccc1,-30.5
23,COc1ccc(C(=O)OCC(=O)NCC2CCCO2)cc1[N+](=O)[O-] (centres unmarked),2.12
24,Cc1c(CC(=O)O)c(=O)oc2c(C)c(OCc3c(F)cccc3Cl)ccc12,5.53

row,Compound,"hERG current change (%, negative = inhibition) at 10uM [%]"
1,C=CCNC(=O)C1CCN(S(C)(=O)=O)CC1,-0.873
2,CC(C)CCN1CCN(Cc2cccn2-c2ccc(Cl)cn2)CC1CCO (centres unmarked),-64.8
3,COc1ccccc1C(=O)NCc1ccc(-c2nc3ccccc3s2)cc1,-11
4,O=C(NC1CCCCC1)C(c1ccco1)N(C(=O)c1csnn1)c1cccc(Cl)c1 (centres unmarked),4.93
5,COC(=O)c1ccccc1NC(=O)c1nc2nc(C)cc(C(F)F)n2n1,-5.65
6,Cc1cccc2cc(CN(Cc3ccccc3)C(=S)NCCCN(C)C)c(=O)[nH]c12,-38
7,CSc1ccc(C(=O)N2CCc3ccc(NC(=O)c4ccccn4)cc3C2)cc1,-4.13
8,O=C1c2oc3ccc(Br)cc3c(=O)c2C(c2cccc(F)c2)N1CCO (centres unmarked),-1.34
9,CC1CCN(c2ccc3nnc(CCC(=O)N4CCCCC4)n3n2)CC1,-3.14
10,O=C(Nc1c[nH]c(=O)[nH]c1=O)c1ccc([N+](=O)[O-])cc1,10
11,CCCCN(C(=O)c1ccc([N+](=O)[O-])s1)c1c(N)n(CCCC)c(=O)[nH]c1=O,-12.9
12,O=C(Cc1cn2ccsc2n1)Nc1cccc2cnccc12,9.76
13,O=C(CCc1ccccc1)Nc1cc2c(cc1Cl)OCCO2,-7.19
14,CCCCNC(=O)c1cc([N+](=O)[O-])[nH]n1,19.1
15,COc1cc(CN2CCN(Cc3ccc(C)cc3)C(CCO)C2)ccc1O (centres unmarked),-19.6
16,Cc1cccc(Nc2nc(N)nc(CCl)n2)c1,-0.698
17,Cc1nc2c(-c3ccc(F)cc3)cnn2c(N)c1-c1ccc(F)cc1,23.3
18,Cc1nn(Cc2ccc(Cl)cc2)c(C)c1NC(=O)CCCn1nc(C)c([N+](=O)[O-])c1C,-64.5
19,COc1ccc(C(=O)NCCc2ccc(C)cc2)cc1OC1CCN(C(C)=O)CC1,-4.05
20,COc1cnn(-c2ccccc2)c(=O)c1SCc1ccc(Cl)c(Cl)c1,-21.1
21,COc1ccc(CCN(C)C2CCCN(S(=O)(=O)N(C)C)C2)cc1OC (centres unmarked),-8.26
22,CCn1nc(C)c(CNC(=O)CC2C(=O)NCCN2CC(C)(C)C)c1C (centres unmarked),9.14
23,Cc1ccc(C(C(=O)NC2CCCC2)N(C(=O)CNC(=O)c2cccs2)c2cccnc2)o1 (centres unmarked),-11.1

# Reference: article PMC4336329 (PLoS ONE, 2015)
